Records with an inconclusive call do not appear. A call without a number means that no potency is given here. Calls of active or inactive are those of the source. Calls come from the whole dose curve; as a rule, active = well fitted inhibition curve with a large enough effect; inconclusive = small, poorly fitted or top-dose-only effect; inactive = no such curve, though single readings can be large or run the other way.
Target: Retinaldehyde dehydrogenase 3 (Homo sapiens) (UniProt P47895)
Experiment: qHTS for Inhibitors of the Aldehyde Dehydrogenase Family (ALDH1A3) Primary screen (AID 2061315)
Conditions: ALDH inhibition qHTS; series mostly up to 56 µM

Row | Structure (SMILES) | Potency
1 | C[C@@H]1CCC2[C@@H](C)C(=O)OC3O[C@@]4(C)CCC1[C@]32OO4 (stereo not given in full) | inactive
2 | CC[C@H]1C[C@H]2[C@@H]3CCC4=CC(=O)CC[C@@H]4[C@H]3CC[C@]2(C)[C@H]1O | inactive
3 | CC(C)(O)[C@H]1O[C@H]2CC[C@@]3(C)[C@@](O)(CC[C@H]4Cc5c([nH]c6ccccc56)[C@@]43C)C2=CC1=O | inactive
4 | C[C@@H]1O[C@@H](O[C@H]2CC[C@@]3(C)C(CC[C@@H]4C3CC[C@]3(C)[C@@H](C5=CC(=O)OC5)CC[C@]43O)C2)[C@H](O)[C@H](O)[C@H]1O (stereo not given in full) | inactive
5 | CN1CCC2=C(C1)c1ccccc1Cc1ccccc12 | inactive

Reference: PubChem BioAssay (NCATS)
